{
  "source": "PubChem BioAssay",
  "note": "Values without a mark were called inactive.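 Rule for the calls: active = viability loss from added drug above about 55%, and viability with drug at most 40%, in both replicates (limit read from the data, passing the limit was not always enough); inconclusive = both conditions met in only one replicate; inactive = neither replicate meets both conditions.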",
  "data": [
    {"test": "reversal of MRP1-mediated doxorubicin resistance, pilot screen, H69AR cells, doxorubicin co-treatment (AID 601)", "conditions": "H69AR cells + 2 uM doxorubicin, CellTiter-Glo, 72 h; at 10 µM; stronger effect = higher value", "units": {"differential viability (reversal)": "%"}, "values": [
      {"molecule": "COC(=O)c1ccc(CSc2nc(-c3ccc(OC)cc3)nc3c2c(=O)n(C)c(=O)n3C)o1", "differential viability (reversal)": -11.5},
      {"molecule": "COC(=O)c1[nH]c2cc(OC)ccc2c1NC(=O)CN1CCOCC1", "differential viability (reversal)": 3.07},
      {"molecule": "NC(=O)CSc1nnc(-c2ccc(O)cc2)n1Cc1ccco1", "differential viability (reversal)": 9.33},
      {"molecule": "COc1ccccc1NC(=O)C1=C(C)Nc2nc(CCCO)nn2C1c1cccnc1", "note": "(stereo unspecified)", "differential viability (reversal)": 11},
      {"molecule": "CCOc1ccc(NC(=O)c2ccc3c(c2)N(Cc2ccc(F)cc2)C(=O)CS3=O)cc1", "note": "(stereo unspecified)", "differential viability (reversal)": 11.4},
      {"molecule": "CCn1c(=O)cc(OCC(=O)NC2CCCCC2)c2ccccc21", "differential viability (reversal)": 9.56},
      {"molecule": "COc1ccc(OC)c(C(=O)CSc2nnc(-c3ccc(OC)c(OC)c3)o2)c1", "differential viability (reversal)": 0.865},
      {"molecule": "Cc1nc(Nc2nc(=O)c3ccccc3n2C)nc2c(C)cccc12", "differential viability (reversal)": -12.9},
      {"molecule": "CC(C)(C)OC(=O)NCCc1nnc(SCC(=O)c2ccc(Cl)cc2)o1", "differential viability (reversal)": 13},
      {"molecule": "CCSc1nnc(NC(=O)C2CCCN(S(=O)(=O)c3cnc[nH]3)C2)s1", "note": "(stereo unspecified)", "differential viability (reversal)": 1.98},
      {"molecule": "O=C1CC(Cc2ccccc2)C(=O)N1CCCn1ccnc1", "note": "(stereo unspecified)", "differential viability (reversal)": 8.18},
      {"molecule": "Cc1ccc(CSC2=NCCN2C(=O)c2ccco2)cc1", "differential viability (reversal)": 2.8},
      {"molecule": "O=C1c2ccccc2C(=O)N1Cc1nc2ccccc2c(=O)n1CCN1CCOCC1", "differential viability (reversal)": -3.33},
      {"molecule": "c1cn(CC2(Cn3ccnc3)COC2)cn1", "differential viability (reversal)": 12},
      {"molecule": "c1cncc(-c2nnc3n2N=C(c2cccs2)CS3)c1", "differential viability (reversal)": 4.06},
      {"molecule": "CCOC(=O)N1CCN(c2c(N3CCc4ccccc4C3)c(=O)c2=O)CC1", "differential viability (reversal)": 6.33}
    ]}
  ]
}
